# Test results: the supplement of paper PMC11417369
# ± gives the standard deviation of the averaged measurements. Over roughly 25,000 sequences, “ln(normalized median fluorescence intensity)” has its median near 8.6; the highest 2% begin near 10. For the sample, the highest values were picked, then their nearest neighbours and some sequences at random.
# System: PfAP2-EXP AP2 domain (GST-tagged)
# Experiment: gcPBM binding intensity (ln(normalized median fluorescence intensity)); higher = stronger DNA binding
# Method in brief: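 Using an Agilent 4 × 180k array, primer-extended double-stranded 36-bp intergenic genomic probes and negative controls were exposed for 1 h to GST-fused P. falciparum DNA-binding domains expressed in E. coli. Binding was carried out in 1× PBS with 1% milk, 0.2 mg/ml BSA, 0.5% salmon testes DNA and 0.03% Triton X-100, and protein was detected with Alexa488 anti-GST antibody and a 488 nm scan. Binding intensity is the highest Masliner-normalised natural-log median intensity across replicate spots of either probe orientation.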
row,Sequence,gcPBM binding intensity (ln)
1,TATAAAAAAAAAAAATATATATATATATAAATATAA [TGCATGCA_negctrl_site367],8.2 ± 0.31
2,GTATGTATATATGTATGTACTTATGTATCATTATTA [XGTACX_site2438],8.35 ± 0.26
3,ATTTTGTATATATTTTGTACATATTTTGTATATATT [XGTACX_site885],8.68 ± 0.3
4,ATACACACATATATGTGTACATATACATATATATAT [XGTACX_site6744],9.53 ± 0.32
5,AAAACTTGTCAGAATGGACACACGAATTAAAGGCCT [CACACA_site1215],8.79 ± 0.52
6,AAAAAAAAAAAAAATATATATATATATATATATATA [CACACA_negctrl_site540],10.2 ± 0.2
7,TTAATAAAAGCCCATGCACACCTTAGAAAGTTTTAT [CACACA_site8003],8.43 ± 0.45
8,ATAATATATGAAAGTGGTACACAAAGGAAAATAAAA [XGTACX_site333],9.14 ± 0.57
9,AAATAAAATACATATAAACACACATATAAACCAACA [CACACA_site8789],8.88 ± 0.61
10,AATAAGTTATTATTTTGTACACATAAATAATACGTT [XGTACX_site814],8.32 ± 0.3
11,ATTATACTTTCCATTCGTACATATATAAATAAATAA [XGTACX_site6245],8.93 ± 0.35
12,ATATATGATGTATTTGTGCACATATATATATTATTA [GTGCAC_site9471],8.75 ± 0.028
13,TATATATAATTATAAGAACACACATATATATATATA [CACACA_site8786],10.2 ± 0.18
14,ACACATATATAAATATGTACATATATATATATACAT [XGTACX_site1595],8.61 ± 0.23
15,TTAATAACGTAATGTAAATGTTTCATACCCTTTTTT [CACACA_negctrl_site988],8.36 ± 0.43
16,AAAACATCAAAAATGTGTACATATATATATATATAT [XGTACX_site8884],10.3 ± 0.21
17,CACAGACACGGACACACACACATATATAATATATAT [CACACA_site4495],8.84 ± 0.33
18,ACTATAAATATATACACATGCGCACACACAAGTGGG [TGCATGCA_site432],8.77 ± 0.39
19,AAAAAATGCGACATGTGTACACATATATATATATAT [XGTACX_site1679],10.4 ± 0.11
20,AAGTTTTTTTTTAACACACACATAATAAAATAAATA [CACACA_site446],8.46 ± 0.31
21,TATTATAATAAAATATGTACACACATACACACATAT [XGTACX_site2360],8.8 ± 0.33
22,TTATACACCTTTCATTGTACATATAATTTATATTCT [XGTACX_site8685],8.95 ± 0.33

row,Sequence,gcPBM binding intensity (ln)
1,AAATTAATATTATGTGCATGCACAAAGAGGAACGAC [TGCATGCA_site754],10.7 ± 0.18
2,ATATATATATATATGTGTACATATGTATATATATCT [XGTACX_site2930],10.1 ± 0.4
3,ATTATTAAAAAGATGTAAATAAATGAATATATGCTT [CACACA_negctrl_site539],8.47 ± 0.39
4,AAAAAATTATAAAAGTGTACATATATATATATATAT [XGTACX_site154],10 ± 0.38
5,TTTGAAATAAGCAAATGTACATTATTATTAAATATA [XGTACX_site6158],8.38 ± 0.32
6,AGTATACATATATATACACACATATATATATATATA [CACACA_site300],10.2 ± 0.34
7,TTGTGTTCTTATTTTTACACCGAAAAATATTAAAAG [CACACA_negctrl_site535],8.55 ± 0.29
8,ACATGTACAGAAATTTATATATATATATATATATAT [CACACA_negctrl_site1584],10.3 ± 0.33
9,ATGGAAATAAAAAAAAAAAAAAAAAAAAATATATAT [GTGCAC_negctrl_site67],8.36 ± 0.33
10,AACCATTATTTCTCTACACACATTTATGTCATTTAC [CACACA_site1499],8.86 ± 0.56
11,TTATACTAAATGAACACACACACATATATATATATA [CACACA_site99],10 ± 0.5
12,TAAAAAATAAAATACACACACATATATATATATATA [CACACA_site1323],10.2 ± 0.64
13,AAAAATTATGGACACACACACATATATATATATATT [CACACA_site4717],8.53 ± 0.31
14,CATATATACGCATACACACACACACCCACACCCACA [CACACA_site1725],8.79 ± 0.52
15,TTTGCCATATGACACACACACATGTAAACCCCCTTT [CACACA_site6873],9.41 ± 0.45
16,AATACGTTTATATATTGTACGTTATATATATATATA [XGTACX_site7452],9.91 ± 0.33
17,ATATATATATATATATGTACATAAATATAAATTTAA [XGTACX_site8715],10.2 ± 0.24
18,TGTTAATTTCATTTTCTACACACCTATCCTTTTTTT [CACACA_site8157],8.88 ± 0.47
19,TTTTTTTTTTTTTCAAGTACATATATATATATATAA [XGTACX_site2098],8.44 ± 0.45
20,AAATTGTGTTCATCAGCACACACAACATCATGTAAT [CACACA_site8556],8.51 ± 0.41
21,GTATGTATGTATATATGTACACATTATTATTTAATG [XGTACX_site5802],8.78 ± 0.11
22,AGCTCTCAAAATTATTCACACGTGTCCTGTTATATA [CACACA_site5415],9.26 ± 0.47
